In ChEMBL document CHEMBL3433997, “St. Jude Leishmania screening dataset” (2016):

Key:
Format in all cases: functional
[1] = biological target: Solute carrier family 2, facilitated glucose transporter member 1 (Homo sapiens) (UniProt P11166); assay: ST_JUDE_LEISH: Cytotoxicity at 2uM final concentration against transgenic Leishmania Mexicana promastigotes LmGLUT1 that are glucose transport deficient and complemented with the human glucose transporter GLUT1. Activity is measured by DNA content using SYBR green in vitro
[2] = biological target: Hexose transporter 1 (Plasmodium falciparum) (UniProt O97467); assay: ST_JUDE_LEISH: Cytotoxicity at 2uM final concentration against transgenic Leishmania Mexicana promastigotes LmPfHT that are glucose transport deficient and complemented with the Plasmodium falciparum hexose transporter. Activity is measured by DNA content using SYBR green in vitro
[3] = biological target: Glucose transporter (Leishmania mexicana) (UniProt O61059); assay: ST_JUDE_LEISH: Cytotoxicity at 2uM final concentration against transgenic Leishmania Mexicana promastigotes LmGT2 that are glucose transport deficient and complemented with the L. Mexicana glucose transporter 2. Activity is measured by DNA content using SYBR green in vitro

Chain of Solute carrier family 2, facilitated glucose transporter member 1 (Homo sapiens) (P11166 whole entry): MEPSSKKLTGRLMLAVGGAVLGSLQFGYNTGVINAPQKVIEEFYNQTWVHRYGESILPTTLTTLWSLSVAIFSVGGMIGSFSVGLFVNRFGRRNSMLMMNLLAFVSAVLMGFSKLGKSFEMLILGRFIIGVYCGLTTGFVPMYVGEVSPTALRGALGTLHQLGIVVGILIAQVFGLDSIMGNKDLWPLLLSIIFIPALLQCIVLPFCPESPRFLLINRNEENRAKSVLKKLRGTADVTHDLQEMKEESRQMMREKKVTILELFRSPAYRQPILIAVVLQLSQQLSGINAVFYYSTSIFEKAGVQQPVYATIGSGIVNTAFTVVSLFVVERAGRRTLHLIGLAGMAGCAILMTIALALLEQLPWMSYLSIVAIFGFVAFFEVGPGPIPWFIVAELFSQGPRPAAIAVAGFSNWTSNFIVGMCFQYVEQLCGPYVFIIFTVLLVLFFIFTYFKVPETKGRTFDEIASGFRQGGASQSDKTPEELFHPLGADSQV

SMILES	inhibition [1] [%]	inhibition [2] [%]	inhibition [3] [%]
Cc1nc(-c2ccc(-c3ccc(NC(=O)Nc4ccc(I)c(OCCN(C)C)c4)cc3)c(C)c2)no1	7	5.44	3.02
COc1ccc(C2C(C(=O)OC3CCCCC3)=C(C)NC3=C2C(=O)CCC3)cc1Br (stereo not drawn)	0.38	-0.1	1.36
Cc1noc(-c2ccc3c(c2)CCN(CCC2CCC(NC(=O)c4cc5ccccc5[nH]4)CC2)CC3)n1 (stereo not drawn)	2.93	2.28	1.98
CN(CCc1ccccc1)c1ncc(-c2ccccc2CNCc2ccccc2O)cn1	0.08	-1.17	2.23
COc1cc2cc(Cc3cnc(N)nc3N)ccc2c(OC)c1OC	0.96	-0.27	1.56
CCC1(CC)N=C(N)N=C(N)C1c1ccc(Cl)c(Cl)c1 (stereo not drawn)	-0.44	0.07	0.44
N=C(N)NCCCN(Cc1ccccc1)c1ccc(Cl)cc1	7.39	4.12	4.83
CN1CCN(c2ccc(Nc3ncc(Cl)c(Nc4cccnc4C(N)=O)n3)cc2)CC1	84.2	87.3	66.8
N#Cc1ccc(CCNc2nccc(-c3cccc(CN4CCNCC4)c3)n2)cc1	12.3	12.8	6.7
FC(F)(F)c1ccc(-c2cncc(-c3ccc(C(F)(F)F)cc3)n2)cc1	-1.94	-1.14	-1.64
CCCCN(CCCC)CCNC(=O)c1cccc(NC(=O)N2CCc3cc(SC)c(C(F)(F)F)cc32)c1	3.07	4.24	2.86
Cc1ccccc1N1CCN(c2ncc(C(=O)NC3CC3)cc2Cl)CC1	6.45	6.74	5.71
COc1ccc2nccc([C@@H](O)CN3CCC(NCc4nc5c(cc4Cl)OCC(=O)N5)C(F)C3)c2c1 (stereo partly drawn)	1.37	0.56	0.2
O=c1cc(NCCCN(Cc2ccccc2)Cc2ccccc2)[nH]c2ccccc12	0.48	4	5.36
CC(C)c1ccc(-c2noc(SCC(=O)N(C)c3ccc(F)cc3)n2)cc1	-1.33	0.23	-0.55
CCCCC(=O)Nc1nonc1-c1ccc(OCC)c(OCC)c1	-0.29	-0.24	-4.47
CCC(C)(C)c1ccc2nc(N)nc(N)c2c1C	74.5	76.4	61.7
CC(C)(C)OC(=O)Nc1cccc(-c2csc(NC(=N)N)n2)c1	0.85	0.42	-0.52

SMILES	inhibition [1] [%]	inhibition [2] [%]	inhibition [3] [%]
Fc1ccc(-c2cncc(Nc3ccncc3)n2)cc1	6.02	7.91	8.39
CC1CCN(C(=O)CSc2nc(-c3ccc(C(C)C)cc3)no2)CC1	7.2	9.21	6.14
O=C(CCc1c[nH]cn1)Nc1cccc(-c2cccc(-c3nc4cc(C(F)(F)F)ccc4[nH]3)c2)c1	-0.34	0.58	0.79
O=C(Nc1cccc(CN2CCN(Cc3ccc(O)cc3)CC2)c1)c1cccc(C(F)(F)F)c1	6.03	6.51	4.56
COc1cc(Nc2ccc3cc(S(=O)(=O)N4CCCCC4C)ccc3n2)cc(OC)c1OC (stereo not drawn)	6.4	34.2	0.58
Nc1ccc(-c2nc3cc(Cc4ccc5[nH]c(-c6ccc(N)cc6)nc5c4)ccc3[nH]2)cc1	0.06	-2.2	-2.11
Cc1cccc2nc(-c3ccc(-c4ccc(CNCc5ccccc5)cc4)cc3)[nH]c12	3.54	3.32	4.35
c1csc(-c2nc(NCC3CCCO3)ncc2-c2ccsc2)n1 (stereo not drawn)	1.71	2.71	3.35
C=CCc1cc(Cc2cnc(N)nc2N)cc(CCC)c1OC	15.3	12.5	8.6
FC(F)(F)COc1ccc(CNCCCCCCNCc2ccc(OCC(F)(F)F)c3ccccc23)c2ccccc12	113	107	108
Cc1ccc(Nc2nccc(NCC(O)c3cccc(F)c3)n2)cc1 (stereo not drawn)	0.93	1.15	-0.59
COc1ccc2[nH]c(C)cc(=NN=Cc3cc(C)ccc3O)c2c1	13.1	11.2	8.77
CCCCN(CCCC)CCCN(CCCN(CCCC)CCCC)c1cc(C)nc(Nc2ccc(Cl)cc2)n1	-0.03	0.22	0.44
CC1(C)S(=O)(=O)CC(O)CS1(=O)=O	3.87	3.02	2.49
COc1cc(Nc2nccc(N3CCC(NC(=O)c4cccc(NC(C)=O)c4)C3)n2)cc(OC)c1OC (stereo not drawn)	0.31	0.55	-0.85
Cc1cc(N[C@@H](CC(C)C)C(=O)NCCc2ccccc2)nc(Nc2ccccc2)n1	4.26	5.37	2.63
COc1cc(OC)nc(-c2cccc(NC(=O)c3ccc4c(=O)n(CCN5CCCCC5)cnc4c3)c2)n1	11.9	9.45	7.35
Cc1cccc(CNc2nccc3[nH]c4ccccc4c23)c1	4.82	4.77	1.28
